# Experimental data taken from PubChem BioAssay AID1508602 (The Scripps Research Institute Molecular Screening Center, 2020).
# Out of some 650,000 compounds screened, about 6,800 (1%) were called active. This excerpt belongs to a sample that is enriched for actives. Values without a mark were called inactive. No stated cut-off is given here; in the data, active means activation above about 4.9%; inactive means the rest.
# Biological target: G-protein coupled receptor 151 (Homo sapiens) (UniProt Q8TDV0)
# Sequence (Q8TDV0 whole entry, looked up): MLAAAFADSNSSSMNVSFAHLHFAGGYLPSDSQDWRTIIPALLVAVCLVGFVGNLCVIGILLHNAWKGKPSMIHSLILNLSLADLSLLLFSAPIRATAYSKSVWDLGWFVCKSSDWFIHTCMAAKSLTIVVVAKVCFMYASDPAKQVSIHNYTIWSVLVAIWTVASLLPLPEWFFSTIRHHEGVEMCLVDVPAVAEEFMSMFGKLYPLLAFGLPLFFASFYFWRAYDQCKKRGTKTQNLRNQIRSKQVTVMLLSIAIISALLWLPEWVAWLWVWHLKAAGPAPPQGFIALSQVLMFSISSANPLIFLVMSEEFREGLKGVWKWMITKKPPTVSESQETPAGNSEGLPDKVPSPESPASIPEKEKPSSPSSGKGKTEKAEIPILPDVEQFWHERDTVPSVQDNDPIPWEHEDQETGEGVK
# Test: activates the human receptor GPR151, primary screen, cell-based, PathHunter beta-arrestin, luminescence (AID 1508602);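 further: 0% = median of compound wells and 100% = cells with positive control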
# Settings: PathHunter beta-arrestin GPR151 cells, at 11.2 µM, stronger effect = higher value
row,SMILES,activation
1,CC1CCCC(NC(=O)C2N(CCN3CCCCC3)C(=O)C3C(C(=O)Nc4cc(Cl)cc(Cl)c4)C4C=CC32O4)C1C (centres undefined),-0.312%
2,CN(C)S(=O)(=O)c1cccc(C(=O)N2CCCc3ccccc32)c1,1.08%
3,O=C(NCCc1ccc(O)cc1)c1cccc(Nc2ccncn2)n1,-1.69%
4,COCCn1c(C)cc(C(=O)COC(=O)C2COc3ccccc3O2)c1C (centres undefined),0.229%
5,CC(C)(C)c1ccc(OCCCCNCCO)cc1,0.146%
6,COc1ccc(Cn2ccnc2SCC(=O)NCc2ccco2)cc1,0.251%
7,Cc1ccc(CNC(=O)CN(C)S(=O)(=O)c2ccccc2)cc1,-0.21%
8,Cc1cccc(C)c1-n1c(=S)sc2c(=O)n(-c3cccc(Cl)c3)c(SCC#N)nc21,7.07% (active)
9,COc1ccc(NC(=O)c2sc3ncnc(N4CCCCC4)c3c2C)cc1OC,0.695%
10,O=C(COc1ccc(Br)cc1CO)NCC(F)(F)F,8.84% (active)
11,O=C(O)C1CCC(CNc2nc(=S)[nH]c3ccccc23)CC1 (centres undefined),-0.367%
12,O=C(NCC1CCCO1)c1ccc(N2CC3CC(C2)c2cccc(=O)n2C3)c(NS(=O)(=O)c2ccc(Cl)cc2)c1 (centres undefined),-2.43%
13,CCOC(=O)c1c(NC(=O)CSc2nnc(CNC(=O)Cc3ccc(OC)cc3)n2-c2ccc(F)cc2)sc2c1CCCC2,-0.665%
14,CCOc1ccc(CCNC(=O)Cn2c(-c3cncs3)nc3ccccc32)cc1OCC,-0.67%
15,Cc1sc(NC(=O)CN(C(=O)CCc2ccccc2)C2CCCC2)c(C(N)=O)c1C,0.0057%
16,O=C1N=C(N2CCN(c3ccc([N+](=O)[O-])cc3)CC2)S/C1=C/c1ccccc1,-0.706%
17,CS(=O)(=O)N(CC(=O)Nc1ccc(F)cc1F)c1cc(Cl)c(Cl)cc1Cl,-0.649%
18,COc1cc([N+](=O)[O-])ccc1NC(=O)C1CCCC1,0.251%
19,N=C1CCCN1CC(=O)c1ccccc1,0.114%
20,O=C(CC1C(=O)NCCN1CCc1ccccc1)NCCCn1ncc2ccccc21 (centres undefined),0.711%
21,C#CCN1C(=O)S/C(=C/c2cc(Cl)c(O)c(OC)c2)C1=O,2.53%
22,COc1ccccc1CNC(=O)C1CCN(Cc2nc(-c3ccccc3C)oc2C)CC1,-0.157%
23,C=CCc1cccc(/C=N/NC(=O)CCC(=O)Nc2ccc(Br)cc2)c1O,7.12% (active)
24,CCOC(=O)Cn1c(CNC(=O)c2ccco2)nc2ccccc21,-1.37%

row,SMILES,activation
1,c1ccc(CN2CCC(Nc3nnnn3-c3ccccc3)CC2)cc1,0.295%
2,COCC(=O)Nc1c(I)c(C(=O)NCC(O)CO)c(I)c(C(=O)N(C)CC(O)CO)c1I (centres undefined),6.28% (active)
3,COc1cc(NC(=O)c2cccc(Br)c2)ccc1NC(=O)c1ccco1,0.388%
4,COc1ccc(/C=C/C(=O)NCCSc2ccccn2)cc1,-0.668%
5,CCOC(=O)N1CCc2c(sc(NC(=O)CCSc3ccccc3)c2C#N)C1,0.685%
6,COc1ccc(N2C(=O)C(Cl)=C(Nc3ccc(C)cc3)C2=O)cc1,5.51% (active)
7,Cc1nc(C)n(CCC(=O)N2CCN(Cc3ccccc3F)C[C@@H]2C(C)C)n1,-0.818%
8,Cc1ccccc1-c1nc(SCC(=O)NCCc2ccccc2)c2c(=O)n(C)c(=O)n(C)c2n1,-0.395%
9,Cc1ccc2c(c1)N(CC(=O)N1CCC(C)CC1)C(=O)c1cccnc1O2,5.35% (active)
10,CCCn1c(=N)c(C(=O)NCc2ccc(C)cc2)cc2c(=O)n3ccccc3nc21,1.57%
11,O=C(CSc1nnc(Cc2ccccc2)o1)c1ccc([N+](=O)[O-])cc1,-0.861%
12,Cc1ncc(CO)c(/C=N/NC(=O)c2cc3c(s2)CCC(C)C3)c1O (centres undefined),-0.38%
13,CC(C)C(=O)NC(C)c1nnc2n1CCN(Cc1cccc3ncccc13)CC2 (centres undefined),0.68%
14,CC(C)(C)CC(C)(C)c1ccc(OCC(=O)NNC(=O)c2ccccc2Cl)cc1,-0.581%
15,COc1cc(Nc2ccnc(Nc3ccc(N4CCOCC4)cc3)n2)cc(OC)c1OC,5.76% (active)
16,COCCn1c(C)cc(C(=O)CSc2nnc(-c3ccccc3)o2)c1C,9.35% (active)
17,CCCCOC(=O)c1ccc(NC(=O)C2C3C=CC(O3)C2C(=O)O)cc1 (centres undefined),-1.25%
18,COc1ccc(CC(=O)Nc2ccc(C(=O)Nc3ccccc3C(=O)O)cc2)cc1,1.57%
19,COc1ccc(C=C(C#N)C#N)c(CSc2ccccn2)c1,5.44% (active)
20,CC(/C=N\NC(=O)CSc1nc(C)cc(C)n1)=C\c1ccccc1,9.38% (active)
21,COc1cc(Cl)c(C)cc1NC(=O)Cn1cnc2sc(C)c(C)c2c1=O,0.0902%
22,Cc1ccc(C2CC(c3cccs3)=NN2C(=O)CSc2nnc(CNC(=O)c3cccs3)n2Cc2ccccc2)cc1 (centres undefined),-0.904%
23,CCN(CC)c1nc(Nc2ccccc2)nc(Nc2ccc(NC(C)=O)cc2)n1,-0.926%
24,N#Cc1ccc(C(=O)OCc2ccc(Br)cc2)cc1,-1.47%

row,SMILES,activation
1,Fc1ccc(Nc2nc3ccccc3n3cnnc23)cc1,-0.0284%
2,O=C(N/N=C/c1cccc(Cl)c1Cl)c1cccs1,10.6% (active)
3,COc1ccccc1Cc1nc(-c2ccc(OC)c(OC)c2)no1,1.66%
4,O=C1NCCN(Cc2ccc(F)c(F)c2)C1CC(=O)N1CCCC1 (centres undefined),-0.422%
5,Cc1ccc(S(=O)(=O)NCC(c2cccnc2)N2CCN(c3ccc(F)cc3)CC2)cc1 (centres undefined),4.96% (active)
6,O=C(NC(=S)Nc1ccc(-c2nc3ncccc3o2)cc1)c1ccc(I)cc1,-0.544%
7,c1ccc(-c2ccccc2OCCCCNCCN2CCOCC2)cc1,0.194%
8,CC(C)CCSc1nc2c(c(=O)n1Cc1ccco1)C1(CCCCC1)Cc1ccccc1-2,16.5% (active)
9,CCN(CC)C(=O)C1CCCN(c2ncc(C)c(Nc3ccc(N4CCOCC4)cc3)n2)C1 (centres undefined),0.13%
10,Cc1ccc(Cn2c(=S)[nH]c3ccc(Cl)cc3c2=O)cc1,0.529%
11,COc1ccc(C(=O)N/N=C/c2ccc(O)c3ncccc23)cc1,-2.28%
12,COc1ccccc1NC(=O)C1CC12CCN(Cc1cccc(OCCO)c1)CC2 (centres undefined),-0.488%
13,OCCn1c(SCCSc2nc3ccccc3n2CCO)nc2ccccc21,-0.408%
14,COc1cc2ccccc2cc1C(=O)Nc1nc2ccc3ccccc3c2s1,-1.09%
15,O=C(NNS(=O)(=O)c1ccc2ccccc2c1)Nc1ccc(F)cc1F,-1.26%
16,COc1ccc(NC(=O)C2CC(=O)N(C3CCCCC3)C2)cc1 (centres undefined),0.591%
17,COc1ccc2c(=O)c(C(=O)O)c[nH]c2c1,-1.56%
18,CC1CCN(CC(=O)Nc2ccccc2Cl)CC1,20.2% (active)
19,CC1=C(C(=O)N2CCOCC2)C(c2ccc(Cl)cc2)C2=C(CC(C)(C)CC2=O)N1 (centres undefined),0.141%
20,O=C(NCc1ccc(Cl)cc1)C(=O)NC1CCCCCC1,1.92%
21,Cc1ccc(C)c(NC(=O)CN2CCOCC2)c1,-1.34%
22,O=C1CSC2=NCN(c3ccc(I)cc3)CN12,0.445%
23,O=C(COc1ccc(S(=O)(=O)Nc2ccc(F)cc2)cc1)NC1CCCC1,1.64%
24,O=S(=O)(c1ccc(F)cc1)N1CCN(C(=S)NC2CCCC2)CC1,-1.65%

row,SMILES,activation
1,N=c1c(C(=O)NCc2cccnc2)cc2c(=O)n3ccccc3nc2n1CCO,1.18%
2,O=C(Nc1cc(Cl)cc(Cl)c1)c1ccc(F)c(S(=O)(=O)NCc2ccco2)c1,0.664%
3,NC(=O)c1c(NC(=S)NC(=O)c2ccccc2)sc2c1CCCCCC2,-0.485%
4,CCOC(=O)Nc1c(C(=O)OC)[nH]c2ccc(C)cc12,-1.5%
5,CSc1ccc2nc(NC(=O)c3ccccc3Cl)sc2c1,-0.347%
6,NC(=O)c1nc(-c2cccc(Cl)c2)nc2c1[nH]c(=O)n2-c1ccccc1,-0.457%
7,CCOC(=O)c1cc2cc(-c3c(C)oc4cc(OC(C)=O)ccc4c3=O)ccc2o1,6.66% (active)
8,CCOC(=O)c1ccc(NC(=O)CSc2nc(NCc3ccc(Cl)cc3)c3ccccc3n2)cc1,-0.895%
9,O=C(CSc1nnc(NC(=O)CCc2ccccc2)s1)NCc1ccc(F)cc1,-2.57%
10,Cc1ccc(/C(O)=C2\C(=O)C(=O)N(c3nnc(C)s3)C2c2cccc(Oc3ccccc3)c2)cc1 (centres undefined),2.53%
11,CCOc1ccc(CCn2c(-c3ccccc3)cn3c4c(=O)n(C)c(=O)n(C)c4nc23)cc1OCC,0.226%
12,COc1cc(/C=N/N=C2/NC(=O)CS2)ccc1OC(=O)c1ccccc1C,10.4% (active)
13,CS(=O)(=O)N(CC(=O)Nc1ccc(F)cc1F)c1ccc(F)cc1,7.88% (active)
14,CC1CCCC(NCc2c(C(=O)O)n(Cc3ccc(Cl)cc3)c3ccccc23)C1C (centres undefined),7.5% (active)
15,Cc1nc2nc(SCc3ccc([N+](=O)[O-])cc3)nn2c(C)c1Cc1c(F)cccc1Cl,5.69% (active)
16,O=C(NC1CCCCC1N1C(=O)CSC1=O)c1ccccc1F (centres undefined),0.048%
17,C[C@H]1Cc2c(COc3ccccc3)nc3c(c2CO1)CN(C(=O)Nc1cccc(C#N)c1)CC3,-0.449%
18,O=C(Nc1cccc(-c2nnc3n2CCCCC3)c1)c1ccc(=O)n(Cc2ccccc2)n1,-1.56%
19,Cc1nn(-c2ccccc2)c2c1C(c1ccc(-c3ccccc3)cc1)C(C#N)=C(N)O2 (centres undefined),-3.52%
20,COc1ccc(CCNC(=S)Nc2c(C)n(C)n(-c3ccccc3)c2=O)cc1OC,0.54%
21,CCOc1ccc(/C=C2N=C(/C=C\c3cccc([N+](=O)[O-])c3)OC/2=O)cc1,-1.22%
22,O=S(=O)(c1ccc(F)cc1)N1CCN(CCCc2ccccc2)CC1,5.43% (active)
